According to PubChem BioAssay:
For some of these results: Potency and affinity values are given separately. Active and inactive are the calls of the source. Unless noted, how the calls were made is not given here.

How the values were obtained:
[1] = antimalarial activity against Dd2 strain (AID 2302;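 active means growth inhibition above 50% at the single 2 µM test dose, taken to imply half-maximal potency below 2 µM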;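 further: 0% = DMSO untreated growth and 100% = chloroquine plus artemisinin killed control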); conditions: P. falciparum Dd2 in RBCs, LDH growth readout, 72 h; at 2 µM; stronger effect = higher value
[2] = HepG2 cytotoxicity, primary screen, cytotoxicity control for P. falciparum antimalarial project, cell-based, ATP luminescence (AID 2303;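 active means inhibition above 50%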;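 further: 0% = DMSO wells and 100% = digitonin-killed cells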); conditions: HepG2 viability, 24-48 h, at 10 µM, stronger effect = higher value
[3] = biological target: L-lactate dehydrogenase (Plasmodium falciparum (isolate CDC / Honduras)) (UniProt Q27743); experiment: PfLDH activity inhibition – cell lysate, 3D7 strain, counter-screen for P. falciparum growth inhibition project (AID 2304);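 further: 0% = vehicle and 100% = reference inhibitor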; conditions: P. falciparum 3D7 crude extract, LDH APAD/NBT absorbance; at 2 µM; stronger effect = higher value
L-lactate dehydrogenase (Plasmodium falciparum (isolate CDC / Honduras)), sequence (Q27743 whole entry, looked up): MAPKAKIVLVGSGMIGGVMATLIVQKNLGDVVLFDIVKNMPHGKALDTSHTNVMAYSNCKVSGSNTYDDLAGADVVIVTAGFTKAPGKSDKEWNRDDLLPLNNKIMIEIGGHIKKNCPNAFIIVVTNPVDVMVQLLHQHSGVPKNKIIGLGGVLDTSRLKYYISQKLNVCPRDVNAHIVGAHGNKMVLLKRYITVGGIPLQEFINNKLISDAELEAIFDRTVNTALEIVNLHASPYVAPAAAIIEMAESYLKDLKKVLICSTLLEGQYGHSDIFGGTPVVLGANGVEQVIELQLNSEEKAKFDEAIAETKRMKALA

[4] = inhibition of 3D7 malaria parasite growth – strain 3D7 (AID 2306);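 further: 0% = DMSO wells and 100% = chloroquine plus artemisinin control wells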; conditions: P. falciparum 3D7 erythrocytic growth, LDH absorbance, 72 h; at 2 µM; stronger effect = higher value
[5] = biological target: Calcium-dependent protein kinase 1 (Plasmodium falciparum (isolate 3D7)) (UniProt P62344); experiment: PfCDPK1 kinase inhibitors, biochemical, TCAMS library (AID 1159585; cut-off not given, nearly all actives have IC50 up to about 0.98 µM;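 further: inhibitors leave more ATP so luminescence rises with inhibition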); conditions: recombinant PfCDPK1, Kinase-Glo ATP depletion luminescence
Calcium-dependent protein kinase 1 (Plasmodium falciparum (isolate 3D7)), sequence (P62344 whole entry, looked up): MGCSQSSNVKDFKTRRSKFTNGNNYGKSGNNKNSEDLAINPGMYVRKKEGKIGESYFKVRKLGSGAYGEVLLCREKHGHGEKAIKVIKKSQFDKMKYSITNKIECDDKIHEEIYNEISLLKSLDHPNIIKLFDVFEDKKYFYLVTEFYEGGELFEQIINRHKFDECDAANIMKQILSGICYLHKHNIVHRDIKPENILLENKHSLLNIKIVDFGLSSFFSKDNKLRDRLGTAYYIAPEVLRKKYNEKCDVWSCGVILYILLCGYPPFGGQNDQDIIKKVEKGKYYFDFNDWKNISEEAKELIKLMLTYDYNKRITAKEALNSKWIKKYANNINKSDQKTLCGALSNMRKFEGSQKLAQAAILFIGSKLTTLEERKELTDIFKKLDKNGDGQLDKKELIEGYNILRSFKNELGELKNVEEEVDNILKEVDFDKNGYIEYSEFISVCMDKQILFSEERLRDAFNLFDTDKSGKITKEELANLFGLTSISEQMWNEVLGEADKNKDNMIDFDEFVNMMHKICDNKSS

[6] = biological target: Plasmodium falciparum protein kinase 6 (PK6, PF3D7_1337100) (UniProt Q8IDW1); experiment: PfPK6 kinase inhibitors, biochemical, TCAMS library (AID 1159586); conditions: recombinant PfPK6, Kinase-Glo ATP depletion luminescence
Plasmodium falciparum protein kinase 6 (PK6, PF3D7_1337100), sequence (Q8IDW1 1-305): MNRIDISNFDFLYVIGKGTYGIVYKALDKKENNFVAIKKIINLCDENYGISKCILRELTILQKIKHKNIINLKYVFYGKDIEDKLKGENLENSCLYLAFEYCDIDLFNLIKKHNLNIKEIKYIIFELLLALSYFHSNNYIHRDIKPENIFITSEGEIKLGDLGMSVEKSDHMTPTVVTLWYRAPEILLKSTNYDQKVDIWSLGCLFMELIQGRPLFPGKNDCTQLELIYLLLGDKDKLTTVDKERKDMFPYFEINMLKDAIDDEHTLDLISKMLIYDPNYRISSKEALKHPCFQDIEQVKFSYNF

[7] = biological target: Protein kinase 7 (PK7), Plasmodium falciparum 3D7 (PF3D7_0213400) (UniProt Q7YTF7); experiment: inhibition of Plasmodium PK7 catalytic activity – biochemical, TCAMS antimalarial set, Kinase-Glo luminescence (AID 1159587); conditions: recombinant PfPK7, Kinase-Glo ATP depletion luminescence
Protein kinase 7 (PK7), Plasmodium falciparum 3D7 (PF3D7_0213400), sequence (Q7YTF7 1-343): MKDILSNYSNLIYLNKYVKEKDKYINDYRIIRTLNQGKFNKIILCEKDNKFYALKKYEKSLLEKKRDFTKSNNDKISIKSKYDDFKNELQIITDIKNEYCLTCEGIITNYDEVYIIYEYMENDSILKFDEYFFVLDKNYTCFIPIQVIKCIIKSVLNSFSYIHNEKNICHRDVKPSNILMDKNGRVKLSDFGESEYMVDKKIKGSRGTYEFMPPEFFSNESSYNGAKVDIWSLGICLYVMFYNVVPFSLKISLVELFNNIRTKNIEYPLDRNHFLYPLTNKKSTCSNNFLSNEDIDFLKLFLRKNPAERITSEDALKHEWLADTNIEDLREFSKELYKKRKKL

[8] = biological target: Calcium-dependent protein kinase 4 (Plasmodium falciparum (isolate 3D7)) (UniProt Q8IBS5); experiment: PfCDPK4 kinase inhibitors, biochemical, TCAMS library (AID 1159588; cut-off not given, nearly all actives have IC50 up to about 0.91 µM); conditions: recombinant PfCDPK4, Kinase-Glo ATP depletion luminescence
Calcium-dependent protein kinase 4 (Plasmodium falciparum (isolate 3D7)), sequence (Q8IBS5 whole entry, looked up): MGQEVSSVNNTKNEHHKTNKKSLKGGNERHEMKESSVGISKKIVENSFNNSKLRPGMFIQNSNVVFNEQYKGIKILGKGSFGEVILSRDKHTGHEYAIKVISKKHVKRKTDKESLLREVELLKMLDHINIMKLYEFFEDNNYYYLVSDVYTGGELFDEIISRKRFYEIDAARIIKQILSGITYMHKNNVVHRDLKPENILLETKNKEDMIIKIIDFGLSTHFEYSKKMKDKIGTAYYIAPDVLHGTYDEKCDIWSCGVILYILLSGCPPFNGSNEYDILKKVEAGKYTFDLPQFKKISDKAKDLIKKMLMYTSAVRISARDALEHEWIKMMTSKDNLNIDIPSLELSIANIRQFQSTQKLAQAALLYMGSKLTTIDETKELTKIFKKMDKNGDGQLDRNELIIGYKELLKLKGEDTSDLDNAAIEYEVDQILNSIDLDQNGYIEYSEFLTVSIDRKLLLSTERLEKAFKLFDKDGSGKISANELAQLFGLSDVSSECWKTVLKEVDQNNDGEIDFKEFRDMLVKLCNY

CC(=O)Nc1ccc(C(=O)Nc2cccc(-c3ccc(-c4nc5ccccc5[nH]4)s3)c2)cn1
inactive: inhibition [2] 9% | inhibition [3] 2% | outcome [5] | outcome [6] | outcome [7] | outcome [8]
active: growth inhibition [1] 91% | growth inhibition [4] 101%

COc1cc(Br)ccc1N1CCN(CCCCNC(=O)c2ccc(NC(=O)c3ccc(Cl)cc3)cc2)CC1
active: inhibition [2] 55% | growth inhibition [4] 96%
inactive: growth inhibition [1] 33% | inhibition [3] 1% | outcome [5] | outcome [6] | outcome [7] | outcome [8]

CC(C)C[C@H](Nc1ccnc(NCC2CCCCC2)n1)C(=O)Nc1ccccc1
active: growth inhibition [4] 87%
inactive: growth inhibition [1] 42% | inhibition [2] 6% | inhibition [3] 2% | outcome [5] | outcome [6] | outcome [7] | outcome [8]

COc1ccc(Br)cc1/C=C/C(=O)Nc1ccc(C2CCCN(C)C2)cc1 (stereo not given)
active: growth inhibition [4] 100%
inactive: growth inhibition [1] 35% | inhibition [2] 18% | inhibition [3] -2% | outcome [5] | outcome [6] | outcome [7] | outcome [8]

COc1cc(C2Nc3ccc4ccccc4c3C3=C2C(=O)CC(C)(C)C3)ccc1Oc1ccc([N+](=O)[O-])cc1C#N (stereo not given)
active: growth inhibition [1] 94% | growth inhibition [4] 99%
inactive: inhibition [2] 8% | inhibition [3] -1% | outcome [5] | outcome [6] | outcome [7] | outcome [8]

Cn1cc(CCNc2ccnc(NCCc3coc4ccccc34)n2)c2ccccc21
active: growth inhibition [4] 87%
inactive: growth inhibition [1] 28% | inhibition [2] 26% | inhibition [3] 6% | outcome [5] | outcome [6] | outcome [7] | outcome [8]

Oc1cc2c(cc1CN1CCN(Cc3ccccc3F)CC1)CCC2
inactive: inhibition [2] 2% | inhibition [3] -3% | outcome [5] | outcome [6] | outcome [7] | outcome [8]
active: growth inhibition [1] 94% | growth inhibition [4] 98%

Cc1cc(Nc2ccc3c(c2)CCC3)n2ncnc2n1
inactive: growth inhibition [1] 48% | inhibition [2] 4% | inhibition [3] -2% | outcome [5] | outcome [6] | outcome [7] | outcome [8]
active: growth inhibition [4] 86%

Cc1cccc2[nH]c(-c3ccc(-c4cccc(CNCc5ccc(S(C)(=O)=O)cc5)c4)s3)nc12
inactive: inhibition [2] 31% | inhibition [3] -3% | outcome [5] | outcome [6] | outcome [7] | outcome [8]
active: growth inhibition [1] 91% | growth inhibition [4] 100%

FC(F)(F)c1cccc(CCNc2nccc(NCc3ccc(Cl)cc3Cl)n2)c1
inactive: inhibition [2] 8% | inhibition [3] 1% | outcome [5] | outcome [6] | outcome [7] | outcome [8]
active: growth inhibition [1] 59% | growth inhibition [4] 97%

CC(C)(C)C1CC(=O)C[C@@H]2C(=O)N(c3ccc(Br)cc3)C(=O)[C@H]12 (stereo not given in full)
inactive: growth inhibition [1] 7% | inhibition [2] -2% | inhibition [3] 1% | outcome [5] | outcome [6] | outcome [7] | outcome [8]
active: growth inhibition [4] 94%

O=C(/C=C/C=C/c1ccccc1)NCCCCCN1CCC(c2c[nH]c3ccccc23)CC1
active: growth inhibition [4] 85%
inactive: growth inhibition [1] 7% | inhibition [2] 28% | inhibition [3] 4% | outcome [5] | outcome [6] | outcome [7] | outcome [8]

Nc1ncc(-c2ccc3[nH]ccc3c2)c2ccc(-c3ccncc3)cc12
inactive: inhibition [2] 42% | inhibition [3] -6% | outcome [5] | outcome [6] | outcome [7] | outcome [8]
active: growth inhibition [1] 100% | growth inhibition [4] 100%

COc1ccc2c(c1)CC(NCc1ccc(-c3ccc4nc[nH]c4c3)cc1)C2 (stereo not given)
inactive: inhibition [2] 30% | inhibition [3] 1% | outcome [5] | outcome [6] | outcome [7] | outcome [8]
active: growth inhibition [1] 71% | growth inhibition [4] 100%

O=C1CCCN1CCCNCc1cccc(-c2ccc(-c3nc4ccccc4[nH]3)s2)c1
inactive: growth inhibition [1] 0% | inhibition [2] -6% | inhibition [3] -3% | outcome [5] | outcome [6] | outcome [7] | outcome [8]
active: growth inhibition [4] 97%

COc1cc(C2CCCCC2)c(OC)cc1CC1c2cc(O)c(Cl)cc2CCN1C (stereo not given)
inactive: inhibition [2] 12% | inhibition [3] 4% | outcome [5] | outcome [6] | outcome [7] | outcome [8]
active: growth inhibition [1] 100% | growth inhibition [4] 100%

O=S(=O)(c1cccc(Br)c1)N1CCCCC(c2ccc(C(F)(F)F)cc2)=N1
active: growth inhibition [1] 92% | growth inhibition [4] 91%
inactive: inhibition [2] 30% | inhibition [3] -4% | outcome [5] | outcome [6] | outcome [7] | outcome [8]

O=C(NCCc1cccc(Cl)c1Cl)c1cnc(N2CCN(c3ccncc3)CC2)c(Cl)c1
inactive: inhibition [2] 47% | inhibition [3] 0% | outcome [5] | outcome [6] | outcome [7] | outcome [8]
active: growth inhibition [1] 99% | growth inhibition [4] 100%

NC(=O)c1ccccc1OCC(=O)Nc1cccc(-c2ccc(-c3nc4ccc(C(F)(F)F)cc4[nH]3)cc2)c1
active: inhibition [2] 58% | growth inhibition [4] 92%
inactive: growth inhibition [1] 17% | inhibition [3] -2% | outcome [5] | outcome [6] | outcome [7] | outcome [8]

O=C(NCC1Cc2cc(Oc3ccccc3)ccc2O1)c1ccc([N+](=O)[O-])o1 (stereo not given)
inactive: inhibition [3] -3% | outcome [5] | outcome [6] | outcome [7] | outcome [8]
active: growth inhibition [1] 81% | inhibition [2] 83% | growth inhibition [4] 88%
